From PubChem BioAssay (NCATS)
Where “and” joins values, the source holds several entries; their conditions need not be identical. Identical values can stand only once. Inconclusive results are not listed. Calls of active or inactive are those of the source. Calls follow the shape of the dose curve; as a rule, active = well fitted inhibition curve with a large enough effect; inconclusive = small, poorly fitted or top-dose-only effect; inactive = flat fitted curve, though single readings scatter.

Columns and labels:
CRL-7250 = normal cell line; assay: Cytotoxic Profiling of Annotated Libraries Using Quantitative High-Throughput Screening (AID 1296008); conditions: Five cell lines viability, CellTiter-Glo ATP luminescence, 48-72 h; max response: active compounds read low; also: potency is read from the fitted curve at half-maximal effect; as to max response: % is scaled to controls: 0 for no effect and ±100 for the full control effect
How it was run: (§1)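 Cells exposed to compounds for 48 or 72 hr at 37 degrees Celsius. Viability read as ATP-coupled luminescence with CellTiter-Glo after 10 min at room temperature.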

HEK293 = assay: as above; conditions: Five cell lines viability, CellTiter-Glo ATP luminescence, 48-72 h; max response: active compounds read low
How it was run: as §1

HaCat [1] = assay: as above; conditions: Five cell lines viability, CellTiter-Glo ATP luminescence, 48-72 h; max response: active compounds read low
How it was run: as §1

KB-3-1 = assay: as above; conditions: Five cell lines viability, CellTiter-Glo ATP luminescence, 48-72 h; max response: active compounds read low
How it was run: as §1

NIH3T3 = assay: as above; conditions: Five cell lines viability, CellTiter-Glo ATP luminescence, 48-72 h; max response: active compounds read low
How it was run: as §1

HEK293T = assay: qHTS assay to identify novel small-molecules to repurpose for Merkel cell carcinoma treatment (AID 1296009); conditions: MCC and control cell lines, CellTiter-Glo viability, 72 h; at 44.8 µM (top of the series) unless noted; as to activity change, negative = cytotoxicity: % is scaled to controls: 0 for no effect and ±100 for the full control effect
How it was run: (§2)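 Cells were treated for 72 hr at 37 degree celsius with compounds in 8- or 11-point dose response. Viability was read by CellTiter-Glo luminescence, normalized to no-cell (cytotoxicity) and DMSO controls.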

MCC-13 = assay: as above; conditions: MCC and control cell lines, CellTiter-Glo viability, 72 h; series mostly up to 46 µM
How it was run: as §2

MCC-26 = assay: as above; conditions: MCC and control cell lines, CellTiter-Glo viability, 72 h; series mostly up to 46 µM
How it was run: as §2

MKL-1 = assay: as above; conditions: MCC and control cell lines, CellTiter-Glo viability, 72 h; series mostly up to 46 µM
How it was run: as §2

P94_40 = assay: qHTS profiling for inhibitors of Plasmodium falciparum proliferation (AID 504749); also: potency is read from the fitted curve at half-maximal effect; conditions: P. falciparum in erythrocytes, SYBR Green DNA, 72 h; series mostly up to 28.7 µM
How it was run: (§3)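 P. falciparum-infected erythrocytes (0.3% parasitemia, 2.5% hematocrit) incubated with compound 72 h at 37 C, 5% CO2. Parasite DNA detected by SYBR Green after lysis, overnight at room temperature; normalised to 0.29 uM artemisinin and DMSO.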

PAD = assay: as above; conditions: P. falciparum in erythrocytes, SYBR Green DNA, 72 h; series mostly up to 28.7 µM
How it was run: as §3

PC15 = assay: as above; conditions: P. falciparum in erythrocytes, SYBR Green DNA, 72 h; series mostly up to 28.7 µM
How it was run: as §3

PC26 = assay: as above; conditions: P. falciparum in erythrocytes, SYBR Green DNA, 72 h; series mostly up to 28.7 µM
How it was run: as §3

PC49 = assay: as above; conditions: P. falciparum in erythrocytes, SYBR Green DNA, 72 h; series mostly up to 28.7 µM
How it was run: as §3

SC27B = assay: as above; conditions: P. falciparum in erythrocytes, SYBR Green DNA, 72 h; series mostly up to 28.7 µM
How it was run: as §3

TAB109 = assay: as above; conditions: P. falciparum in erythrocytes, SYBR Green DNA, 72 h; series mostly up to 28.7 µM
How it was run: as §3

TAB113 = assay: as above; conditions: P. falciparum in erythrocytes, SYBR Green DNA, 72 h; series mostly up to 28.7 µM
How it was run: as §3

W2 = assay: as above; conditions: P. falciparum in erythrocytes, SYBR Green DNA, 72 h; series mostly up to 28.7 µM
How it was run: as §3

TAB165 = assay: as above; conditions: P. falciparum in erythrocytes, SYBR Green DNA, 72 h; series mostly up to 28.7 µM
How it was run: as §3

HACAT [2] = assay: qHTS assay to identify novel small-molecules to repurpose for Merkel cell carcinoma treatment (AID 1296009); conditions: MCC and control cell lines, CellTiter-Glo viability, 72 h; at 44.8 µM (top of the series) unless noted; as to activity change, negative = cytotoxicity: % is scaled to controls: 0 for no effect and ±100 for the full control effect
How it was run: as §2
Also: nearly all actives have a fitted effect of over 60% in size.

CC1(C)OC[C@@H](COC(=O)CCc2ccc(OC[C@@H](O)CNCCNC(=O)N3CCOCC3)cc2)O1
inactive: outcome (CRL-7250) | outcome (HEK293) | max response (HaCat [1]) 3.95% | max response (KB-3-1) -12.4% and -13.1% | max response (NIH3T3) 4.95% | outcome (HEK293T) | Potency (MCC-13) | Potency (MCC-26) | Potency (MKL-1)

CCOC(=O)COc1ccc2c(C)c(CCN(CC)CC)c(=O)oc2c1Cl
active: Potency (CRL-7250) 29.9 µM
inactive: Potency (P94_40) | Potency (PAD) | Potency (PC15) | Potency (PC26) | Potency (PC49) | Potency (SC27B) | Potency (TAB109) | Potency (TAB113) | Potency (W2) | outcome (HEK293) | max response (HaCat [1]) -12.1% | max response (KB-3-1) 7.91% | max response (NIH3T3) 1.29% | outcome (HEK293T) | Potency (MCC-13) | Potency (MCC-26)

O=C1OC2(c3ccc(O)cc3Oc3cc(O)ccc32)c2ccccc21
inactive: max response (CRL-7250) -1.47% | max response (HEK293) -1.16% | max response (HaCat [1]) -26.2% | max response (KB-3-1) -10.5% | max response (NIH3T3) -4.38% | Potency (MCC-13) | Potency (MCC-26) | Potency (MKL-1)

CCn1cc(C(=O)O)c(=O)c2cnc(N3CCCC3)nc21
inactive: Potency (P94_40) | Potency (PAD) | Potency (PC15) | Potency (PC26) | Potency (PC49) | Potency (SC27B) | Potency (TAB109) | Potency (TAB113) | Potency (TAB165) | Potency (W2) | max response (CRL-7250) 4.85% | max response (HEK293) 1.04% | max response (HaCat [1]) -10.2% | max response (KB-3-1) 8.93% | max response (NIH3T3) -2.06% | activity change, negative = cytotoxicity (MCC-13) 5.05% [at 9.22 µM] | activity change, negative = cytotoxicity (MCC-26) -5.4% [at 9.22 µM] | activity change, negative = cytotoxicity (MKL-1) 1.32% [at 9.22 µM]

CCOC(=O)c1cccc(N)c1
inactive: Potency (P94_40) | Potency (PAD) | Potency (PC15) | Potency (PC49) | Potency (SC27B) | Potency (TAB109) | Potency (TAB113) | Potency (TAB165) | max response (CRL-7250) -5.88% | max response (HEK293) -0.911% | max response (HaCat [1]) -20.5% | max response (KB-3-1) -6.64% | max response (NIH3T3) -6.41% | Potency (MCC-13) | Potency (MCC-26) | Potency (MKL-1)
active: Potency (PC26) 16.9 µM

CC[N+](CC)(CCNC(=O)C(=O)NCC[N+](CC)(CC)Cc1ccccc1Cl)Cc1ccccc1Cl
inactive: outcome (CRL-7250) | max response (HEK293) 2.37% | max response (HaCat [1]) -1.93% | max response (KB-3-1) -5.89% | max response (NIH3T3) 3.32% | Potency (MCC-13) | Potency (MCC-26) | Potency (MKL-1)
active: Potency (P94_40) 0.316 µM | Potency (PAD) 2.82 µM | Potency (PC49) 5.01 µM | Potency (SC27B) 3.98 µM | Potency (TAB109) 1.41 µM | Potency (TAB113) 3.16 µM | Potency (TAB165) 1.26 µM | Potency (W2) 1.2 µM

NC(CS)C(=O)O (stereo not drawn)
inactive: outcome (CRL-7250) | max response (HEK293) -10% | outcome (HaCat [1]) | max response (KB-3-1) -0.484% | max response (NIH3T3) -3.73% | outcome (HACAT [2]) | Potency (MCC-13) | Potency (MCC-26) | Potency (MKL-1)
active: Potency (P94_40) 12.6 µM | Potency (TAB109) 10 µM | Potency (TAB113) 10 µM | Potency (W2) 4.26 µM
